The source of these data is PubChem BioAssay (NCATS).

Inconclusive results are not listed. Unmarked numbers belong to inactive results. Activity calls are given as the source filed them. The call rests on the fitted dose curve; in most records, active means well fitted inhibition curve with a large enough effect; inconclusive means small, poorly fitted or top-dose-only effect; inactive means no such curve, though single readings can be large or run the other way.

Chain of Rap guanine nucleotide exchange factor 3 (Homo sapiens) (O95398 whole entry, looked up): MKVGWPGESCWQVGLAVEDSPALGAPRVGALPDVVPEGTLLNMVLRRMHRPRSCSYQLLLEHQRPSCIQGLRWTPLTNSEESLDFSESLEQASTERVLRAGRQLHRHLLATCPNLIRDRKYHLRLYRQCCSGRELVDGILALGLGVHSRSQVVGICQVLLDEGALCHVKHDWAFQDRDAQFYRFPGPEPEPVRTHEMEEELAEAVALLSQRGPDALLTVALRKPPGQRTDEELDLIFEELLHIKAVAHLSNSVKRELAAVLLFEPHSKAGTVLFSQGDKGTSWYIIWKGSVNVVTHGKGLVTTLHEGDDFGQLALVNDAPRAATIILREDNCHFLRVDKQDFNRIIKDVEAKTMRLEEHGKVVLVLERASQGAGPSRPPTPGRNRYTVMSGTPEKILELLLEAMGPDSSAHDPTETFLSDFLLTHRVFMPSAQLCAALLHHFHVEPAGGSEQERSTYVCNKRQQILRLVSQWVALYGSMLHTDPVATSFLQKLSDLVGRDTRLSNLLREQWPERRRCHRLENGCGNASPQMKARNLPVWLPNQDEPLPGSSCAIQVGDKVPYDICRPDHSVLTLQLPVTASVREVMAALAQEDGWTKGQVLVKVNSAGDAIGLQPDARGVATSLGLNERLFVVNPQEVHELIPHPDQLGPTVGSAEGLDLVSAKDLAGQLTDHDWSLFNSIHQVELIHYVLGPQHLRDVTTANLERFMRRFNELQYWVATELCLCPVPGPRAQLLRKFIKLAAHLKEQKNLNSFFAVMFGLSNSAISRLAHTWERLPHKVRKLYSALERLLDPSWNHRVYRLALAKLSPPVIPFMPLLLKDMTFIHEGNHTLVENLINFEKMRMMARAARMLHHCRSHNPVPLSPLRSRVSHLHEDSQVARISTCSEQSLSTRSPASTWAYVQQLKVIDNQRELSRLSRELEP

For the first test, the target named is Rap guanine nucleotide exchange factor 4 (Homo sapiens) (UniProt Q8WZA2). The test can be described thus: Confirmatory qHTS for antagonist of cAMP-regulated guanine nucleotide exchange factor 4 (EPAC2) (AID 1645885). Further: nearly all actives have a fitted effect of over 25% in size. Further: potency means the concentration at half of the fitted maximal effect. On activity change, negative = inhibition: on the % scale 0 is the no-effect control and ±100 the full control effect. The following applies: EPAC2 Rap1B-BODIPY-GDP exchange fluorescence, biochemical; series mostly up to 12.7 µM; activity change, negative = inhibition: at the top concentration. Background: Quantitative high-throughput screening tests each substance at several concentrations.
Chain of Rap guanine nucleotide exchange factor 4 (Homo sapiens) (Q8WZA2 whole entry, looked up): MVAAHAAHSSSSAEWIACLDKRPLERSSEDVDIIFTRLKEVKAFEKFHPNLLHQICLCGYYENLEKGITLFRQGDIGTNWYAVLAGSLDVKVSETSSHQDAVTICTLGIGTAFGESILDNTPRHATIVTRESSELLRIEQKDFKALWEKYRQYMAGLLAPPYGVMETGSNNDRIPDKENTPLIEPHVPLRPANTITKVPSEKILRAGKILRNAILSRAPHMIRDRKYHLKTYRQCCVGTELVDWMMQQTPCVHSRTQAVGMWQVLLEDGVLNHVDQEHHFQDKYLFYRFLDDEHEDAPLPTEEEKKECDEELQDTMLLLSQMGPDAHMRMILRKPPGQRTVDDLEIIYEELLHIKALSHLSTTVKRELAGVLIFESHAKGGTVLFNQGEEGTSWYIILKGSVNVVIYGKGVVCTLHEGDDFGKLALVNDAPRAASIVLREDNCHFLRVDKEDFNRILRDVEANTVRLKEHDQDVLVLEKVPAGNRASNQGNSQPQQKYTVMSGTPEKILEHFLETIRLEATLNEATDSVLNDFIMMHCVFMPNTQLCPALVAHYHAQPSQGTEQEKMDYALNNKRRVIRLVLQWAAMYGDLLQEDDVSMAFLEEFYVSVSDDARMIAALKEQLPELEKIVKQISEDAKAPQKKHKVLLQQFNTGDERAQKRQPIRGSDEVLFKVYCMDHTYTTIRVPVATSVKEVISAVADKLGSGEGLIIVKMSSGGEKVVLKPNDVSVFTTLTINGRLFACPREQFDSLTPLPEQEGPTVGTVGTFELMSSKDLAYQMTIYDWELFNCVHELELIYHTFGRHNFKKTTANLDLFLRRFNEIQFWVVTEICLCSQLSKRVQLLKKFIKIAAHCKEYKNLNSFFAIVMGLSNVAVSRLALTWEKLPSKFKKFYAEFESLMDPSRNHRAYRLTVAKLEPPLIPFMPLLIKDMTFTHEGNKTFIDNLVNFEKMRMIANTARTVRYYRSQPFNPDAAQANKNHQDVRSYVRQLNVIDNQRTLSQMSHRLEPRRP
Take `CC(Oc1ccccc1)C(=O)Nc1nnc(S(=O)(=O)N2CCCCC2)s1` (centres undefined): the “activity change, negative = inhibition” value was 14% [at 114 µM].
As for `COc1cc(OC)nc(Oc2cccc(Cl)c2C)n1`, the “outcome” value is “inactive; activator; fitted 37.933 uM”.
With `CCN(CC)c1nc(SCC(=O)O)nc(N(CC)CC)n1`, the Potency was 12 µM (active).
With `C=CCOc1ccc(/C=C2\SC(=S)N(NS(=O)(=O)c3ccc(C)cc3)C2=O)cc1`, the “outcome” value was “inactive; activator; fitted 19.0115 uM”.
For the compound `O=C1S/C(=C\c2ccc(O)c([N+](=O)[O-])c2)C(=O)N1c1ccccc1Cl`, the Potency is 47.8 µM (active).
For the compound `O=C(NCCCn1ccnc1)c1cc(-c2cccnc2)nc2ccc(Br)cc12`, the “activity change, negative = inhibition” value was -6.46% [at 114 µM].
On the same count and under the same terms, to `COC(=O)C1=C(C)N(Cc2ccco2)C(=O)/C1=C\c1ccc(N(C)C)cc1` belongs -70.1% [at 114 µM]; to `Cc1ccc(NC(=O)c2cccc(NC(=O)/C=C/c3ccco3)c2)cc1C`, -1.37%.
Same read-out and setting: the same measure for `Cc1cc(Br)c2c(c1)C(O)(N1CCCCC1C)C(=O)N2` (centres undefined): -32.6%.
On the same count and under the same terms, to `CCCCNC(=O)Cn1nc(N2CCN(c3ccccc3OC)CC2)ccc1=O` belongs 13%.
For the compound `CC(=O)c1c(C(C)=O)c(C)n(-c2nc(-c3ccccc3)c(C)s2)c1C`, the outcome was inactive.
For `COc1ccccc1OCC(=O)Nc1cccc(S(=O)(=O)NC2=NCCCCC2)c1`, the “activity change, negative = inhibition” value is 6.03% [at 114 µM].
On the same count and under the same terms, the same measure for `CN(C(=O)COC(=O)/C=C/c1ccc2c(c1)OCO2)c1c(N)n(Cc2ccccc2)c(=O)[nH]c1=O`: -2.04% [at 114 µM]; for `CCOc1ccc(/C=C/C(=O)c2cc(Br)ccc(=O)c2O)cc1`: 5.19% [at 114 µM].
On to `Cc1ccc(Sc2ccc(S(=O)(=O)Nc3ccc(C(=O)O)cc3)cc2)cc1C`, for which the “activity change, negative = inhibition” value was 138% [at 114 µM].

In another test the target is Rap guanine nucleotide exchange factor 3 (Homo sapiens) (UniProt O95398). The test can be described thus: Counterscreen qHTS for antagonist of cAMP-regulated guanine nucleotide exchange factor 3 (EPAC1) (AID 1645888).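 Further: fluorescence loss as bound BODIPY-GDP is released from Rap1B; % of control where 0% means no effect.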 The following applies: Rap1B-BODIPY-GDP nucleotide exchange, fluorescence; series mostly up to 154 µM; activity change, negative = inhibition: at the top concentration. In short, it runs like this:
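Measured: fluorescence of BODIPY-GDP bound to Rap1B, which falls as exchange proceeds. Conditions include 50 uM competing GDP, 5 and 30 min reads, and a later cAMP challenge for antagonist detection.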
Background: The purpose of a counterscreen is to sort out artefacts and off-target activity.
Take `O=C(O)c1cc(N/N=C/c2ccncc2)ccc1Cl`: the activity change, negative = inhibition was -14% [at 30.8 µM].
Consider `Cc1ccccc1OCCC(=O)OCC(=O)N1CCN(S(=O)(=O)c2ccc(Cl)cc2)CC1`, for which the activity change, negative = inhibition was -4.15% [at 30.8 µM].
The same measure, in the same setting: to `COCCNC(=O)CS(=O)Cc1nc(-c2ccc(Cl)cc2)oc1C` (centres undefined) belongs 7.48% [at 30.8 µM]; to `O=c1oc2ccccc2nc1/C=C(O)/C=C\c1ccccc1`, -9.13% [at 30.8 µM].
Still for that read-out and setting: the same measure for `Nc1[nH]c(C(=O)c2ccccc2)c(-c2ccccc2C(F)(F)F)c1C(=O)NCCc1cccs1`: -7.72%; for `CCCOc1c(OC)cccc1C1CC(=O)Nc2cc(OC)c(OC)c(OC)c21` (centres undefined): -9.23%.
In the case of `CCOc1nc(C)cc(C)c1S(=O)(=O)c1ccc(Cl)cc1`, the activity change, negative = inhibition was 0.426% [at 30.8 µM].
As to `COc1ccc2nc(N3CCN(C(=O)C4CC4)CC3)sc2c1`, the “activity change, negative = inhibition” value is 31.7%.
Same read-out and setting: to `COc1cc(-c2c(CCO)sc3ccccc23)cc(OC)c1OC` belongs -51.2% [at 30.8 µM]; to `c1ccc(OCCCn2ccnc2)cc1`, 6.63%.
Same read-out and setting: to `CC(=O)Oc1c(Sc2ccccc2[N+](=O)[O-])c(C)nn1C(C)(C)C` belongs 0.976%.
With `C[C@@H](c1ccccc1)N1Cc2ccccc2Oc2cc(Br)ccc2S1(=O)=O`, the “activity change, negative = inhibition” value is -12.6%.
On the same count and under the same terms, the same measure for `O=C(N[C@@H](Cc1c[nH]c2ccccc12)C(=O)O)OCC1c2ccccc2-c2ccccc21`: -27.6%.
On the same count and under the same terms, the same measure for `O=C(CN1C(=O)N/C(=C\c2ccccc2OCc2ccc(C(=O)O)cc2)C1=O)Nc1ccccc1F`: -13.4% [at 30.8 µM].
Same read-out and setting: the same measure for `CN1C(=O)/C(=C\c2ccc(N(C)C)cc2)OC1=S`: 44.7%; for `CC1CCCCC1NC(=O)COC(=O)c1c2c(nc3ccccc13)/C(=C/c1ccco1)CC2` (centres undefined): 19.9%.
As to `CCCc1[nH]nc2c1C(c1cccnc1)C(C#N)=C(N)O2` (centres undefined), the activity change, negative = inhibition is -9.67% [at 30.8 µM].
On the same count and under the same terms, the same measure for `C=CCn1c(CSCc2ccc(Cl)cc2Cl)nnc1SCC(=O)Nc1ccc(C(=O)O)cc1`: -5.41% [at 30.8 µM]; for `CC(Sc1ccc(Cl)cc1)C(=O)NNC(=O)c1csc(N2CCOCC2)n1` (centres undefined): -11.6% [at 30.8 µM]; for `COc1cc2c(cc1OC)C(c1ccccc1Cl)N(C)CC2` (centres undefined): 3.04% [at 30.8 µM].
On the same count and under the same terms, the same measure for `CC1Cc2cc(C(=O)O)ccc2O1` (centres undefined): 10.1%; for `CC(C)OC(=O)c1c(-c2ccccc2)c(-c2ccccc2)nn(C)c1=O`: 3.17%; for `COc1ccccc1OCC(=O)Nc1cc(C(F)(F)F)ccc1-n1cncn1`: -12% [at 30.8 µM].
In the case of `COc1nc(C)cc(C)c1S(=O)(=O)c1ccccc1C`, the “activity change, negative = inhibition” value is -6.68%.
The same measure, in the same setting: to `O=c1c2ccccc2nc(/C=C/c2cccnc2)n1CCc1ccccc1` belongs -14.4%; to `CC(Oc1ccccc1)C(=O)Nc1nnc(S(=O)(=O)N2CCCCC2)s1` (centres undefined), 10.7%; to `COc1cc(OC)nc(Oc2cccc(Cl)c2C)n1`, 9.01%.
On the same count and under the same terms, the same measure for `CCN(CC)c1nc(SCC(=O)O)nc(N(CC)CC)n1`: -10.2%.
`C=CCOc1ccc(/C=C2\SC(=S)N(NS(=O)(=O)c3ccc(C)cc3)C2=O)cc1`: the “activity change, negative = inhibition” value is -4.8%.
